# Screens (PubChem BioAssay)
# The full list was thinned out, with hits kept by preference.
# Tb PYK inh = T. brucei pyruvate kinase inhibition | TbPYK enzyme, Kinase-Glo Plus ATP luminescence, 45 min | Potency, µM (doses to about 76.8 µM), usual class: inhibitors | hit rate 0.12% among 410,000; also: nearly all actives have a fitted effect of over 50% in size
#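 Activity of T. brucei pyruvate kinase was followed by Kinase-Glo Plus luminescence after the enzyme reacted 45 min at room temperature with 130 uM ADP (final) and substrate. Test compounds were added before ADP at multiple concentrations.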
# Shiga inhibitor = inhibitors of Shiga toxin in Vero cells; Vero cells, Shiga toxin protein synthesis inhibition reporter; inhibition, % at 38.7 µM; hit rate 9.2% among 290,000; AID 2315; in the data active = inhibition mostly above about 28%, no sharp cut-off; inactive = mostly below about 43%
# Cycloheximide cs = counter-screen hit for Shiga toxin inhibitors, cycloheximide | cell reporter, cycloheximide protein synthesis inhibition counterscreen | max response, % | hit rate 12% among 300,000 | AID 2314; in the data active = max response mostly above about 13%, no sharp cut-off; inactive = mostly below about 14%; also: read at 38.3 µM for the half of the compounds with a filed dose
# Giardia FBPA inh = inhibitors of Giardia lamblia fructose-1,6-bisphosphate aldolase; A8B2U2; purified Giardia FBPA; Potency, µM (highest dose often 59.6 µM), most hits filed as inhibitors; hit rate 0.71% among 290,000; also: nearly all actives have a fitted effect of over 55% in size
#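 40 nM FBPA preincubated 10 min at RT with compound (up to 57.5 uM final), then substrate plus GAPDH/TPI/NAD/arsenate coupling and diaphorase/resazurin added. Fluorescence read after 20 min at RT, 525/598 nm.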
# Sm TGR inh = blocks Schistosoma mansoni thioredoxin glutathione reductase; Potency, µM (top dose mostly 114 µM), hits mostly inhibitors; Q962Y6; purified TGR, DTNB reduction, TNB absorbance 405 nm; hit rate 3% among 360,000; also: nearly all actives have a fitted effect of over 60% in size
#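 TGR 20 nM + NADPH 100 uM (dispensed conc.), cpd preinc 15 min RT; start with NADPH (500 uM addition) then DTNB (15 mM addition). Kinetic TNB absorbance, 405 nm filter. Four-parameter Hill fit across titration.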
# LmPK inhibitor = inhibitors of Leishmania mexicana pyruvate kinase; Potency, µM (titrated, usually from 57.5 µM), actives largely listed as inhibitors; AID 1721; Q27686; purified LmPK, Kinase-Glo ATP luminescence, 1 h; hit rate 0.37% among 290,000
# Target sequence (Q27686 whole entry, looked up): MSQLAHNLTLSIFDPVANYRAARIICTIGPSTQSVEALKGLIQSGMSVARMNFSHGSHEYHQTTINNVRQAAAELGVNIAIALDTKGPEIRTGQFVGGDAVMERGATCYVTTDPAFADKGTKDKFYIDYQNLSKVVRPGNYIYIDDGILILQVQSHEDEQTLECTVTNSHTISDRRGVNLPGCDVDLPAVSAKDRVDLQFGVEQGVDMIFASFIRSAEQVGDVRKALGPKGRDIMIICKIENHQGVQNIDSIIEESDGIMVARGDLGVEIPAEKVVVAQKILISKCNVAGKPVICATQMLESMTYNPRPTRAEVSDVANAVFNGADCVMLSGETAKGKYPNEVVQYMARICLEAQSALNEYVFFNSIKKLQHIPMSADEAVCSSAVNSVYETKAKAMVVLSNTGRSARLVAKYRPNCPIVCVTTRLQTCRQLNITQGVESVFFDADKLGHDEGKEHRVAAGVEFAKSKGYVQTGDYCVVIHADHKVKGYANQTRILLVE
#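 qHTS format; LmPK 0.1 nM; substrates PEP 0.5 mM and ADP 0.1 mM. One-hour room-temperature incubation, then coupled luciferase luminescence; 0.5 nM enzyme wells mark activation.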
# A number is an active result; n = inactive; u = inconclusive; x = no result given; [ ] = another dose, or the depositor's remark. Unless noted, calls follow the shape of the dose curve; as a rule, active = well fitted curve in the direction sought with a large enough effect; inconclusive = small, poorly fitted or top-dose-only effect, or another doubt; inactive = no such curve, though single readings can be large; an effect the other way counts as inactive or inconclusive.
SMILES,Tb PYK inh,Shiga inhibitor,Cycloheximide cs,Giardia FBPA inh,Sm TGR inh,LmPK inhibitor
CN(C(=O)c1ccncc1)c1nnc(-c2cccnc2)s1,n,n,n,n,n,n
C[C@]12CCC(=O)C=C1CCC1C2C(O)C[C@]2(C)C1CC[C@]2(O)C(=O)COC(=O)CCC(=O)O (some centres undefined),x,x,x,n,x,x
O=C(Nc1ccc(Br)cc1Cl)c1cnccn1,n,n,19.1,n,n,n
Cc1ccc(SCc2cc(=O)n3ccsc3n2)c(C)c1,x,n,21,n,n,n
COc1ccccc1NC(=S)N/N=C/c1cccc(C)c1,n,n,23,n,n,n
CC1CCCCN1S(=O)(=O)c1ccc2c(c1)oc(=O)n2CC(=O)Nc1ccc(Cl)cc1 (centres undefined),n,x,x,x,n,x
COc1ccccc1C(=O)NCCN1CCN(c2ccccc2)CC1,n,n,n,n,n,n
Cc1cc(O)c(C(c2ccc(Cl)cc2)N2CCN(c3ccccc3)CC2)c(=O)n1Cc1ccco1 (centres undefined),n,x,x,x,5.01µM,x
COc1ccc(CNC(=O)COc2cc(=O)n(C)c3ccccc23)cc1,n,n,n,n,n,n
COC(=O)c1ccc(OC)c(CN2CCCN(Cc3ccc(C)cc3)S2(=O)=O)c1,n[15.4 µM],x,x,x,n,x
O=C(Nc1ccccc1Cl)C1CCN(Cc2cnn(-c3ccccc3)c2-n2cccc2)CC1,n,n,27,n,n,n
COc1ccc(CCN(C)C2CCCN(C(=O)Cn3cnnn3)C2)cc1OC (centres undefined),n,n,12,n,n,n
CCOC(=O)N1CCC(Nc2nc3ccccc3nc2NS(=O)(=O)c2ccc(Cl)cc2)CC1,n,95.5,29.6,n,n,n
Cc1cccc(C(=O)NNC(=O)CSc2nnc(C3CC3)n2C)c1,n,n,n,x,n,n
COc1ccc(CN2CCC[C@]3(N[C@H](c4ccc(C)cc4)[C@@H]4C(=O)N(C)C(=O)[C@@H]43)C2=O)cc1,n,x,x,x,x,x
CC(CC(=O)Nc1ccccc1)NCCCN1CCCC1=O (centres undefined),n,n,n,n,n,n
CCOc1ccc2nc(N3CCCC(C(=O)NCCCOC)C3)sc2c1 (centres undefined),n,x,x,x,n,x
COCC(CN1CCN(C2=NS(=O)(=O)c3ccccc32)CC1)OC(=O)c1ccccc1 (centres undefined),n,n,n,n,n,n
Cc1ccc(NC(=O)c2cc(-c3ccc4c(c3)OCO4)on2)cc1,n,n,n,n,n,n
O=C(NNC(=O)c1ccc(Br)o1)c1ccc(NC(=O)c2ccccc2)cc1,n,n,n,n,n,n
O=C(CCS(=O)(=O)c1ccccc1)NCCS(=O)(=O)c1ccccc1,n,n,n,n,n,n
Cc1csc(NC(=O)c2oc3ccccc3c2C)n1,n,x,x,x,n,x
CCc1ccc(OCC(=O)NCCOc2ccccc2)cc1,n,n,27,n,n,n
O=C(Nc1nnc(C2CC2)s1)c1ccco1,n,107,29,n,n,u
COc1cc(NC(=O)CSc2nc(C)cs2)cc(OC)c1,n,n,n,n,n,n
SMILES,Tb PYK inh,Shiga inhibitor,Cycloheximide cs,Giardia FBPA inh,Sm TGR inh,LmPK inhibitor
CCOC(=O)c1c(C)[nH]c(C)c1S(=O)(=O)N1CCC(C(=O)N2CCN(c3cccc(C)c3)C(C)C2)CC1 (centres undefined),n,x,x,x,n,x
c1ccc(-c2nnc(-c3ccccc3)nn2)cc1,u,91.1,50.6,n,n,u
O=C1CN(C(=O)c2ccccc2)c2ccccc2N1,n,n,n,n,n,n
O=C(O)c1ccc(/C=N/Nc2ccc(F)cc2F)cc1,n,131,40,n,n,n
CCCC(=O)Nc1ccc(N2CCOCC2)cc1,n,n,n,n,n,n
CCc1nnc(NC(=O)c2cccc(OC)c2)s1,n,65,42,n,n,n
O=C(N/N=C/c1ccccc1[N+](=O)[O-])c1ccc2nc[nH]c2c1,n,n,17.6,n,n,n
C/C(=N\Nc1ccc(S(N)(=O)=O)cc1[N+](=O)[O-])c1ccco1,n,n,n,n,39.8µM,n
CCN(CC)/C(=N\S(=O)(=O)c1ccc(F)cc1)c1ccccc1,n,n,n,n,n,n
C(=N\N=C\c1ccncc1)/c1ccncc1,n,x,x,x,n,x
CCCC(C)NC(=O)CN1C(=O)NC2(CCc3ccccc32)C1=O (centres undefined),n,n,n,x,n,n
Cc1nc(S(=O)(=O)c2cccc(Cl)c2)nc2c1CCC2,n,n,n,n,u,n
O=S(=O)(NCCc1csc2nc(-c3ccccc3)nn12)c1cc(F)ccc1F,n,x,x,x,n,x
